From PubChem BioAssay (NCATS)
Values without a mark were called inactive. Records with an inconclusive call do not appear. Entries that show only a call come without a potency. Activity calls are given as the source filed them. The call rests on the fitted dose curve; in most records, active means well fitted curve in the direction sought with a large enough effect; inconclusive means small, poorly fitted or top-dose-only effect, or another doubt; inactive means no such curve, though single readings can be large; an effect the other way counts as inactive or inconclusive.

Assays:
[1] = target: Glutathione peroxidase 1 (Homo sapiens) (UniProt P07203); test: Primary qHTS Assay for Inhibitors of Recombinant Selenoprotein Glutathione Peroxidase 1 (GPX1) (AID 1845191); further: nearly all actives have a fitted effect of over 65% in size; further: potency means the concentration at half of the fitted maximal effect
Glutathione peroxidase 1 (Homo sapiens), sequence (P07203 whole entry, looked up): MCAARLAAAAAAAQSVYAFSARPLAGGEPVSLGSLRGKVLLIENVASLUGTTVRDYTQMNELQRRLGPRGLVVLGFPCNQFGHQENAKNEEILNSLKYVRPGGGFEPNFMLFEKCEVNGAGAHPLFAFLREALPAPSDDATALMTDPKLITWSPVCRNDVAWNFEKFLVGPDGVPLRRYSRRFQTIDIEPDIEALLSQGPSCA
How it was run: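 GR-coupled readout: NADPH consumption tracked by fluorescence, ex 340/em 450 nm, at t=0 and after 15 min at RT. Final mix 10 nM GPX1, 1 mM GSH, 0.5 mM CHP, 0.5 mM NADPH, 100 nM GR, 0.01% BSA, following 30 min enzyme–compound preincubation.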

[2] = target: Phospholipid hydroperoxide glutathione peroxidase GPX4 (Homo sapiens) (UniProt P36969); test: Primary qHTS Assay for Inhibitors of Recombinant Selenoprotein Glutathione Peroxidase 4 (GPX4) (AID 1845192); further: nearly all actives have a fitted effect of over 65% in size
Phospholipid hydroperoxide glutathione peroxidase GPX4 (Homo sapiens), sequence (P36969 whole entry, looked up): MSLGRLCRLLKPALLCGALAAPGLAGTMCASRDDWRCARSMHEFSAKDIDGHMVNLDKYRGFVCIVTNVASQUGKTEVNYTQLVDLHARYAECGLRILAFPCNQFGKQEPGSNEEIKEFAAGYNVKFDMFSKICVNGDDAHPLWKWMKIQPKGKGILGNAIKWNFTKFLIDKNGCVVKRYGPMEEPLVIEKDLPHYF
How it was run: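 Steps: GPX4 plus compound, 30 min RT; add GR/GSH/NADPH master mix; start with cumene hydroperoxide; read 340/450 nm fluorescence at 0 and 15 min. Finals were 200 nM GPX4, 1 mM GSH, 0.5 mM CHP, 0.5 mM NADPH, 100 nM GR.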

[3] = target: Luciferin 4-monooxygenase (Photinus pyralis) (UniProt P08659); test: Primary firefly luciferase (FLuc) qHTS assay for identification of artifact compounds. (AID 1845220); further: nearly all actives have a fitted effect of over 60% in size
How it was run: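 Titrated compounds were incubated 15 min at RT, protected from light, with luciferin and ATP at 10 uM; reaction started with 10 nM FLuc, luminescence imaged at 5 min, and concentration-response fitted by Hill equation.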

[4] = Primary fluorescence-based thiol-reactive (MSTI) qHTS assay for identification of artifact compounds. (AID 1845221); further: nearly all actives have a fitted effect of over 65% in size; further: potency means the concentration at half of the fitted maximal effect;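 on activity change, negative = thiol reactive: series mostly up to about 54 µM; thiol-reactive compounds lower the probe fluorescence signal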
How it was run: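 Reactivity toward the thiol probe MSTI (4 uM) is scored by fluorescence at Ex/Em 525/598 nm after 1 h at room temperature. Acetyl-MSTI and MSTI define the activity scale.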

[5] = system: Nanoluciferase (engineered Oplophorus gracilirostris luciferase); test: Primary Nanoluciferase (NLuc) qHTS assay for identification of artifact compounds. (AID 1845222);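 further: NLuc secreted into diluted conditioned medium of S16 cells; series mostly up to about 54 µM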
How it was run: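 qHTS format, against NLuc in S16 cell-conditioned medium. Nano-Glo substrate 1:100 was added after 15 min at room temperature. Luminescence was taken after a further 5 min.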

CCNC(=O)[C@H]1O[C@H](n2cnc3c(NCC(c4ccccc4)c4ccccc4)nc(C(=O)NCCNC(=O)NC4CCN(c5ccccn5)CC4)nc32)[C@H](O)[C@@H]1O
Potency [1]: inactive | Potency [2]: inactive | Potency [3]: inactive | Potency [4]: inactive

C=C(C(=O)OC)C1CCC2(C)C(O[C@@H]3O[C@H](CO)[C@@H](O)[C@H](O)[C@H]3O)CC(=O)C(C)C2C1O (stereo partly drawn)
Potency [1]: inactive | Potency [2]: inactive | Potency [3]: inactive | Potency [4]: 4.12 µM (active)

CC(=O)N(O)CCCCCN1C(=O)CCC1=O
Potency [1]: inactive | Potency [2]: inactive | Potency [3]: inactive

CC1(C)C(=O)C(C)(C)c2cc(C(=O)Nc3ccc(C(=O)O)cc3)ccc21
Potency [1]: inactive | Potency [2]: inactive | Potency [3]: inactive | Potency [4]: inactive

C=C1CCC2C(C)(C(=O)O)CC(O)CC2(C)C1CC/C(C)=C/C(=O)O (stereo not drawn)
Potency [1]: inactive | Potency [2]: inactive | Potency [3]: inactive

CC1=CCC2C(C)(CO)CCCC2(CO)C1CO (stereo not drawn)
Potency [1]: inactive | Potency [2]: inactive | Potency [3]: inactive | Potency [4]: 13.4 µM (active)

CC(Oc1ccccc1)C(=O)N[C@@H]1C(=O)N2[C@@H]1SC(C)(C)[C@@H]2C(=O)O (stereo partly drawn)
Potency [1]: inactive | Potency [2]: inactive

C=CC(C)(O)CO[C@@H]1O[C@H](CO)[C@@H](O)[C@H](O)[C@H]1O (stereo partly drawn)
Potency [1]: inactive | Potency [2]: inactive

CCCCCCCCCCCCCC[n+]1ccc(C)cc1
Potency [1]: inactive | Potency [2]: inactive

CC1(C)C(C=C(Cl)Cl)C1C(=O)OCc1cccc(Oc2ccccc2)c1 (stereo not drawn)
Potency [1]: inactive | Potency [2]: inactive

Nc1c(Br)cc(Br)cc1CNC1CCC(O)CC1 (stereo not drawn)
Potency [1]: inactive | Potency [2]: inactive | Potency [3]: inactive | Potency [4]: inactive

C[C@@H]1O[C@@H](O[C@H]2[C@H](O)[C@@H](C(=O)O)O[C@@H](O[C@H]3CC[C@@]4(C)C(CC[C@]5(C)C4CC=C4C6CC(C)(C)CC[C@]6(C(=O)O)CC[C@]45C)C3(C)C)[C@@H]2O[C@@H]2O[C@H](CO)[C@@H](O)[C@H](O)[C@H]2O)[C@H](O)[C@H](O)[C@H]1O (stereo partly drawn)
Potency [1]: inactive | Potency [2]: inactive | outcome [3]: inactive [at 11.6 µM] | activity change, negative = thiol reactive [4]: 296% [at 11.5 µM] | activity, negative = inhibition [5]: -0.245% [at 11.6 µM]

OC[C@H]1O[C@@H](Oc2ccc(O)c3cccc(O)c23)[C@H](O)[C@@H](O)[C@@H]1O
Potency [1]: inactive | Potency [2]: inactive | Potency [3]: inactive | Potency [4]: 0.927 µM (active)

CCc1cc2c(=O)c(-c3nc4ccccc4s3)coc2c(CN2CCCCC2)c1O
Potency [1]: 11.1 µM (active) | Potency [2]: inactive | Potency [3]: inactive | Potency [4]: inactive

CNc1nc(Nc2cnn([C@H]3CCN(C4COC4)C[C@@H]3F)c2Cl)ncc1C(F)(F)F
Potency [1]: inactive | Potency [2]: inactive | Potency [3]: inactive | Potency [4]: inactive | Potency [5]: inactive

C=C1CC[C@H]2[C@@](C)(CCC(O)[C@@]2(C)CO)[C@@H]1C/C=C(/C(=O)O)C(O)CO (stereo partly drawn)
Potency [1]: inactive | Potency [2]: inactive | Potency [3]: inactive | Potency [4]: 6.56 µM (active)

C=CC1(C)CC(O)C2(CCC3C(C)(C(=O)O)CCCC3(C)C2=O)C1 (stereo not drawn)
Potency [1]: inactive | Potency [2]: inactive | Potency [3]: inactive | Potency [4]: inactive

CN1C(=O)N[C@@H](Cc2c[nH]c3c(Cl)cccc23)C1=O
Potency [1]: inactive | Potency [2]: inactive | Potency [3]: inactive | Potency [4]: inactive

CC(C)CC(=O)O[C@@H]1OC=C(CO[C@@H]2O[C@H](CO[C@@H]3O[C@H](CO)[C@@H](O)[C@H](O)[C@H]3O)[C@@H](O)[C@H](O)[C@H]2O)[C@H]2C[C@H](O)[C@@H](CO)[C@@H]12
Potency [1]: inactive | Potency [2]: inactive | Potency [3]: inactive | Potency [4]: inactive | Potency [5]: inactive

COC12CC3C(C(C)C1=CC(=O)O2)C(O)C(OC(C)=O)C1C(C)(C)C(OC(C)=O)CCC31C (stereo not drawn)
Potency [1]: inactive | Potency [2]: inactive | Potency [3]: inactive | Potency [4]: inactive | Potency [5]: inactive

COC(=O)c1cc(CN2CCN(C(=N)N)CC2)cc(C(=O)N2CCN(C(=O)c3ccc(C(=N)N)cc3)CC2)c1
Potency [1]: inactive | Potency [2]: inactive | Potency [3]: inactive | Potency [4]: inactive

c1ccc(Cc2ncc3c(n2)CCNCC3)cc1
Potency [1]: inactive | Potency [2]: inactive | Potency [3]: inactive | Potency [4]: inactive | Potency [5]: inactive

CN1C(=O)c2ccccc2-n2c(nc3ccccc3c2=O)/C1=C/c1ccccc1
Potency [1]: inactive | Potency [2]: inactive | Potency [3]: inactive | Potency [4]: inactive | Potency [5]: inactive

COc1ncc(-c2ccc3c(Nc4cc(Oc5cc(F)cc(F)c5)cc(C(=O)O)c4)c(S(=O)(=O)NC4CC4)cnc3c2)c(OC)n1
Potency [1]: inactive | Potency [2]: inactive | Potency [3]: inactive | Potency [4]: inactive | Potency [5]: inactive

C=C1CCC2C(C)(C)C(O)CCC2(C)C1CCC(C)CCOC(=O)CCC(=O)O (stereo not drawn)
Potency [1]: inactive | Potency [2]: inactive | Potency [3]: inactive | Potency [4]: inactive | Potency [5]: inactive
